Compound activity as filed in PubChem.
CF NFkB block: inhibitors of PAF-induced NF-kB signaling, primary screen, cell-based, GFP fluorescence, uHTS | KKLEB NF-kB-GFP reporter, GFP fluorescence overnight | inhibition, % at 5 µM | 0.86% of 360,000 active;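 active = at least 50% inhibition at 5 µM, scaled per plate between neutral and stimulator controls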;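 note: PAF is a Pseudomonas aeruginosa culture filtrate used as stimulus; plate controls were PAF-stimulated DMSO wells for no effect and unstimulated DMSO wells for full effect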
TROY NFkB inh: inhibitors of TROY-driven NF-kB signaling, primary screen, Q293 LMP1-TROYcd cells, NF-kB luciferase, uHTS; 0.98% of 360,000 active; inhibition, % at 10 µM; Q293 LMP1-TROYcd NF-kB luciferase reporter, 4 h;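 active = compounds whose plate-normalised and pattern-corrected inhibition of the luciferase reporter signal at the single screening dose is 50% or more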
Peg3 promoter: Peg3 promoter-driven luciferase inhibitors, primary screen, cell-based, HeLa, luciferase luminescence. inhibition, % at 20 µM. AID 588405, 2011. HeLa PEG-Prom luciferase reporter, overnight. 1.7% of 360,000 active;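 active = inhibition of at least 50% at 20 µM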
HIF-2a block: HIF-2a reporter inhibitors, primary screen, luminescence, 786-0 RCC cells; 786-0 RCC cells HIF-2a reporter, luciferase luminescence, overnight; inhibition, % at 18.8 µM; 0.72% of 360,000 active; AID 624352, 2012;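 active = inhibition of the luminescence signal of 40% or more relative to plate controls, in a single-dose primary screen at 18.75 µM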
TWEAK-Fn14 inh: inhibitors of TWEAK-Fn14 signaling, primary screen, luciferase reporter cells, uHTS; TWEAK-stimulated Fn14 reporter cells, luciferase luminescence, 8 h; inhibition, % at 10 µM; 2% of 360,000 active; in the data active = inhibition above about 50%
KKLEB tox: cytotoxicity in KKLEB CF airway cells, primary screen, cytotoxicity control for CF NF-kB inhibitor project, cell-based, uHTS, fluorescence assay plates; KKLEB CF airway cells viability, ATPlite luminescence, overnight; stronger effect = lower value; cells stimulated with P. aeruginosa culture filtrate; activity change (cytotoxicity), % at 5 µM; 0.36% of 360,000 active;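 active = corrected activity change at or below -50% at 5 µM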
Starred values were filed as active, the others as inactive; . = not tested or not shown. This is a sample that favours compounds with a hit; in the whole collection about 4% have one here.

SMILES	CF NFkB block	TROY NFkB inh	Peg3 promoter	HIF-2a block	TWEAK-Fn14 inh	KKLEB tox
CC(C)C[C@H]1CN([C@@H](Cc2ccc(O)cc2)CN2CCC[C@@H]2CN2C(=S)NC[C@@H]2Cc2ccccc2)C(=S)N1CC1CCCCC1	3.2	0.8	6.1	-5.4	-11.7	-2.8
CCc1nc2c(OCCn3cccc3)cccn2c1N(C=O)Cc1ccccc1	6.0	1.1	-1.8	7.0	2.3	-3.7
Cc1csc(NC(=O)C2CCCC2)n1	-8.3	.	-100.2	-84.8	62.2*	-5.5
O=C(C[C@@H]1C/C=C/CC[C@@H](Cc2ccc(F)cc2)C(=O)OC[C@H](Cc2ccccc2)NC1=O)N[C@H](CO)Cc1ccccc1	12.5	1.4	55.0*	3.1	13.2	-16.6
CSc1ncccc1C(=O)Nc1ccc2c(c1)OCCO2	-10.9	2.1	-25.1	-34.7	50.2*	8.5
CC1CC2C(C(O)CC3(C)C2CCC3(O)C(=O)CO)C2(C)C=CC(=O)C=C12 (configuration not stated)	76.0*	10.4	-21.7	16.8	-21.7	11.1
COc1ccc(CN2CCOCC2)cc1Br	-3.4	11.4	7.0	0.7	-7.7	2.2
Cc1ccc2c(Cl)cc(Cl)c(OCC(=O)Nc3cc(S(=O)(=O)N(C)C)ccc3C)c2n1	20.2	38.1	48.2	20.9	79.9*	-5.1
Cc1ccc(Nc2nc(N)nc(CSc3nc4ccccc4s3)n2)cc1	4.8	43.6	-37.1	-269.7	83.1*	-32.9
Cc1cc(-c2nc3ccccc3s2)ccc1N	-32.3	32.4	-62.4	-25.9	83.2*	-28.8
O=C1/C(=C/c2ccc(O)cc2)CCc2ccc([N+](=O)[O-])cc21	-9.4	-12.7	-9.7	-22.7	-50.1	-9.1
CN(/N=C/c1ccc(N(C)C)cc1)C1=NS(=O)(=O)c2ccccc21	-7.8	-5.4	-3.0	-4.4	-21.2	-20.4
CC(=O)N(C1CC(C)C(C#N)(C#N)C1(C#N)C#N)N(C)C (configuration not stated)	6.2	-11.2	102.0*	46.1*	8.2	0.5
CC(C)(C)c1ccc2cc(F)cc(F)c2n1	-18.2	-13.7	-1.2	6.7	1.7	0.9
COc1ccc(-c2nc3c(Cl)cc(C(F)(F)F)cn3c2Cc2cccc(F)c2)cc1OC	1.1	3.2	-25.7	-32.3	2.4	-3.5
CCOC(=O)c1c(N)n(CCOC(=O)c2cccs2)c2nc3ccccc3nc12	50.3*	22.6	-16.2	-6.3	-13.9	-37.7
Cc1cccc(-c2nnn3c2nc(NCCc2ccc(S(N)(=O)=O)cc2)c2ccccc23)c1	36.4	-43.3	4.1	-6.3	-64.6	-51.5*
CCN(CC)c1ccc(C2NC(=O)c3ccccc3N2)cc1 (configuration not stated)	-11.1	76.8*	35.9	4.2	95.2*	-80.1*
Cc1cccc(CNc2ncnc3ccc(-c4ccc5c(c4)OCCO5)cc23)c1	5.1	35.5	20.6	16.1	32.9	-2.0
O=C1C(SCCO)=C(SCCO)C(=O)c2ccccc21	72.5*	31.9	100.0*	96.9*	75.9*	-5.6
O=C(CCc1ccc(S(=O)(=O)N2CCOCC2)cc1)Nc1c(F)cccc1F	-18.2	9.1	19.6	8.9	15.5	-13.3
CC1CCN(C(=O)c2[nH]cnc2C(=O)N2CCN(c3ccccc3)CC2)CC1	-32.8	-4.4	-7.8	5.9	5.8	20.5
O=C(COC(=O)C1CC2C=CC1C2)Nc1c(Br)cc([N+](=O)[O-])cc1Br (configuration not stated)	0.3	5.0	9.5	4.4	-32.6	8.3
N#Cc1c(NC(=O)CSC2=NCCS2)sc2c1CCCC2	7.4	-40.8	-71.0	-83.6	-2.8	-5.8
Oc1ccc(C[C@H]2CN([C@@H](Cc3ccccc3)CN3CCCC3CN3C(=S)NC[C@@H]3Cc3ccccc3)C(=S)N2CC2CCCCC2)cc1 (some centres not stated)	.	6.0	.	7.5	3.4	.
SMILES	CF NFkB block	TROY NFkB inh	Peg3 promoter	HIF-2a block	TWEAK-Fn14 inh	KKLEB tox
CN(Cc1ccc(Cl)cc1Cl)C(=O)C1CSC2(C)CCC(=O)N12 (configuration not stated)	-25.4	-18.9	3.7	-2.9	-1.9	15.3
O=C1NC[C@@H](CCCCN2C[C@H](Cc3ccccc3)N(CCc3ccccc3)C(=O)C2=O)N(CCc2ccccc2)C1=O	.	-1.9	.	4.3	23.1	.
COc1ccc(-c2cc(CNC(C)=O)on2)cc1	-18.5	1.3	-16.3	-49.7	1.0	12.2
CCCCCCN1C[C@@H](O)[C@H](n2cc(C3CC3)nn2)C[C@@H]1c1ccccc1	-5.5	2.8	25.4	0.0	8.6	-3.4
Cc1nnc(N2CCCC(C(=O)NCc3ccccc3F)C2)c2nn(-c3ccccc3)c(C)c12 (configuration not stated)	-16.2	24.7	14.9	17.1	-9.2	1.3
Cc1ccc(-n2nc(C)c3cc(C(=O)O)sc32)cc1	-7.0	.	8.6	-11.9	86.3*	-0.1
O=C(COC(=O)c1ccccn1)c1ccc([N+](=O)[O-])cc1	8.4	-47.2	-1.7	-10.9	67.0*	-13.4
O=C(N/C(=C/c1ccc([N+](=O)[O-])cc1)C(=O)N1CCOCC1)c1ccco1	-19.5	9.9	-16.7	9.1	-0.7	9.4
COc1ccc(NC(=S)N(CCCN2CCCC2)Cc2cccn2Cc2ccc(Cl)cc2)cc1Cl	25.9	-2.9	102.6*	-13.0	-28.2	-12.5
CC1CN/C(=C\C(=O)c2ccc(Cl)cc2)C(=O)N1 (configuration not stated)	6.1	-13.4	-130.7	-84.9	73.4*	12.0
O=S(=O)(c1ccc(Br)cc1)N1CCN(c2cc(-c3ccccc3)nc3ncnn23)CC1	-4.7	-10.1	5.9	-17.3	24.6	1.7
COc1cc2c(cc1OC)C(c1ccc(-c3ccccc3Cl)o1)=NCC2	5.0	11.6	-92.7	-16.0	38.3	-20.8
CC(CNS(=O)(=O)c1ccc(Cl)cc1)n1cncn1 (configuration not stated)	-8.6	-2.1	13.9	11.9	15.5	-5.2
Cc1ccc2nc(-c3ccncc3)c(Nc3ccccc3)n2c1	14.6	8.2	-1.7	7.5	-35.8	-5.6
Cc1oc2cc3c(C(=O)N4CCCCC4)c(C)oc3cc2c1C(=O)N1CCCCC1	4.6	59.5*	-128.8	-80.4	73.7*	8.4
CCOc1ccc(Oc2ccc(Cl)cc2NC(=O)C2=COCCO2)cc1	15.8	-1.4	1.4	6.7	-17.5	-8.7
